# Several values for one entry are separate records, joined by “and”; a condition that tells them apart may be missing. Identical values can stand only once. Compounds without any hit were thinned out: in the full panel of roughly 83,000, 20% have a hit.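 Compound tested at a single concentration for 48 hours in 96-well plates; a percent growth value below 10 was scored as active.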 Some compounds were tested as several samples or in several runs, with calls that do not always agree. Activity calls are given as the source filed them.
# Tested on: MDA-MB-468 breast
# Assay: NCI-60 one-dose screen, 48 h (100 = growth as untreated, 0 = no growth, -100 = all killed)
# Details: 10 µM unless noted
row,SMILES,growth
1,Nc1c(C(=O)NC2CCCCC2)sc2nc3c(cc12)C(=O)CCC3,86.1% (inactive)
2,COc1cccc(OC)c1Oc1c(-c2nc3ccccc3s2)c(C)nn1-c1ccccc1,71.2% (inactive)
3,Cc1ccncc1C(=O)O,101% (inactive)
4,Cc1ncc(C(=O)Nc2ccc(CN3CCN(C)CC3)c(C(F)(F)F)c2)cc1C#Cc1cncc2ncccc12,99.3% (inactive)
5,O=C(CO)C(O)C(O)C(O)C(O)CO (stereo not given),-18.1% (active) and 102% (inactive)
6,COc1cc2c(cc1-c1c(C)noc1C)ncc1nc(C3CCCCC3)n(C3CCC(OC(F)F)CC3)c12 (stereo not given),29.8% (inactive)
7,CCCCN1CCCC[C@@H]1C(=O)N[C@H](C(=O)N(C)[C@H](CCc1nc(C(=O)N[C@@H](Cc2ccccc2)C[C@H](C)C(=O)OC)cs1)C(C)C)C(C)C,22.3% (inactive)
8,O=C(NCc1ccccc1)C1CN(c2ccc(Cl)cc2)N(c2ccc(Cl)cc2)C1=O (stereo not given),71.5% (inactive)
9,CC(Cl)(CCl)CS(=O)(=O)c1ccc(Cl)cc1 (stereo not given),104% (inactive)
10,CCOC(=O)[C@@H]1[C@H](c2ccccc2)[C@H]([N+](=O)[O-])[C@H](c2cn(-c3ccccc3)nc2C)N1Cc1ccccc1,82.9% (inactive)
11,O=C(Nc1nc2ccc(C(F)(F)F)cc2s1)c1cc(Cl)ccc1O,-1.49% (active)
12,[2H]C1([2H])[C@H](C)O[C@H](C)C([2H])([2H])N1c1ccc(NC(=O)c2cccc(-c3ccc(OC(F)(F)F)cc3)c2C)cn1,41.9% (inactive)
13,O=Nc1c(-c2cccc([N+](=O)[O-])c2)nc2ncccn12,17.4% (inactive)
14,C/C=C/C(=O)OCCCCCCCCCCCC,96.9% (inactive)
15,CN1CCN(c2ccc3nc(-c4[nH]ncc4Nc4ncnc5[nH]ccc45)[nH]c3c2)CC1,-55.6% (active)
16,O=Cc1ncc(-c2ccc(C(F)(F)F)cc2)c(NC2CCCCCC2)n1,2.41% [100 µM] (active)
17,O=C(/C=C/c1ccccn1)c1ccccc1O,41.6% (inactive) and 70.3% (inactive)
18,C=CCn1c(SCC(=O)Nc2ccc(C(=O)/C=C/c3ccc(Cl)cc3)cc2)nnc1-c1cc(OC)c(OC)c(OC)c1,79% (inactive)
19,CS(=O)(=O)c1ccc(C(=O)N/N=C/c2ccc3c(c2)OCO3)cc1,109% (inactive)
20,CC1C(/C=N/Nc2ccccc2)C(C#N)(C#N)C1(C#N)C#N (stereo not given),91.3% (inactive)

row,SMILES,growth
1,CCOC(=O)c1c(Nc2ccccc2)nn2c(N)c(C#N)c(-c3ccc(F)cc3)nc12,82.5% (inactive)
2,Nc1nc(-c2cccc([N+](=O)[O-])c2)c(N=Nc2ccccc2Cl)s1,55.2% (inactive)
3,Cn1/c(=N\N=C\c2ccccc2OCCO)sc2ccccc21,103% (inactive)
4,Clc1ccc2c(NCCCn3ccnc3)c3oc4ccc(Cl)cc4c3nc2c1,31.3% (inactive)
5,CC(=O)Oc1ccc(/C=N/NC(N)=S)nc1,-13.9% (active)
6,O=C1C(N2CCOCC2)=Cc2cccc3cccc1c23,72% (inactive)
7,O=C(N/N=C/c1cc2ccccc2nc1Cl)c1cc(-c2nc3ccccc3[nH]2)nc2ccccc12,98.5% (inactive)
8,Cc1cc(N2CCCC2)nc(N(CCNc2ccnc3cc(Cl)ccc23)Cc2ccco2)n1,13.3% (inactive)
9,CC(=O)O.[In],101% (inactive)
10,OCCN1CCN(CC/C=C2/c3ccccc3Sc3ccc(C(F)(F)F)cc32)CC1,68.4% (inactive)
11,COc1cc(/C=C/C(=O)N2c3ccccc3CC2C)c(OC)c2c1OCO2 (stereo not given),86.9% (inactive)
12,NC(=O)[C@@H]1Cc2ccccc2CN1C(=O)c1ccc2c(c1)Cc1ccccc1-2,71.4% (inactive)
13,COc1cc(C2C=C(C)N=C3SC=NN32)cc(OC)c1OC (stereo not given),102% (inactive)
14,C=CCN1C(=O)/C(=C\c2ccc3c(c2)CCC3)SC1=S,116% (inactive)
15,COC1CC(OC(=O)c2ccc([N+](=O)[O-])cc2)C(COC(=O)c2ccc([N+](=O)[O-])cc2)O1 (stereo not given),93.6% (inactive)
16,CCN(CC)CCN1C(=O)c2cccc3c(/C=C/CN4C(=O)c5cccc6cccc(c56)C4=O)ccc(c23)C1=O,99.2% (inactive)
17,COc1cc(C2=NN(C(C)=O)C(c3cccc(Nc4ccnc5cc(C(F)(F)F)ccc45)c3)C2)cc(OC)c1OC (stereo not given),50.5% (inactive)
18,COc1cc(N2C(=O)c3nccnc3C2=O)cc(OC)c1OC,115% (inactive)
19,Cc1ccc(C2=Nc3c(N)ncnc3NC(c3cccc(Nc4ccnc5cc(C(F)(F)F)ccc45)c3)C2)cc1 (stereo not given),24.8% (inactive)
20,COc1cc2c3c(cc4c5c(ccc4c3c1OC)OCO5)N(CCN(C)C)C2=O,-48.8% (active)

# Source: PubChem BioAssay (NCI)
